Several values for one entry are separate records, joined by “and”; a condition that tells them apart may be missing. Identical values can stand only once. Among all 5,500 compounds or so, about 2,000 (36%) were called active. Inconclusive results (about 18%) are left out. Cut-off read from the data, not from the text of the source: active = normalized growth mostly below about 0.91 (no sharp cut-off); inconclusive = no clear call, values can overlap the other calls; inactive = mostly above about 0.92. The list shows a part of the results.
Assay: chemical genetic growth profiling, strain panel (AID 1159580);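 note: tested at 20 µM; growth read once vehicle control cultures reached saturation at 30 °C; 1 = growth at the plate median or of vehicle wells; lower values mean less growth of the strain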
Conditions: growth OD

Measured: normalized growth

C=C1CCC(C2CC(=O)OC2=O)C(=O)CCC2C1CC2(C)C (centres undefined)
inactive: S. cerevisiae deletion strains, locus YAL021C, strain ccr4, hits give low values 0.991 | S. cerevisiae deletion strains, locus YAL026C, strain drs2, hits give low values 1 | S. cerevisiae deletion strains, locus YAL030W, strain snc1, hits give low values 1.01 | S. cerevisiae deletion strains, locus YBL061C, strain skt5, hits give low values 1 | S. cerevisiae deletion strains, locus YBR009C, strain hhf1, hits give low values 1 | S. cerevisiae deletion strains, locus YBR021W, strain FUR4, hits give low values 1 | S. cerevisiae deletion strains, locus YBR023C, strain chs3, hits give low values 1 | S. cerevisiae deletion strains, locus YBR171W, strain sec66, hits give low values 1 | S. cerevisiae deletion strains, locus YBR229C, strain ROT2, hits give low values 1.01 | S. cerevisiae deletion strains, locus YBR231C, strain swc5, hits give low values 1 | S. cerevisiae deletion strains, locus YBR279W, strain paf1, hits give low values 1.01 | S. cerevisiae deletion strains, locus YCL011C, strain gbp2, hits give low values 1 | S. cerevisiae deletion strains, locus YCL016C, strain dcc1, hits give low values 0.993 | S. cerevisiae deletion strains, locus YCL029C, strain bik1, hits give low values 1.02 | S. cerevisiae deletion strains, locus YCL069W, strain vba3, hits give low values 1.02 | S. cerevisiae deletion strains, locus YCR088W, strain abp1, hits give low values 1.01 | S. cerevisiae deletion strains, locus YDL005C, strain med2, hits give low values 1.01 | S. cerevisiae deletion strains, locus YDL035C, strain GPR1, hits give low values 0.995 | S. cerevisiae deletion strains, locus YDL040C, strain nat1, hits give low values 1.01 | S. cerevisiae deletion strains, locus YDL074C, strain BRE1, hits give low values 1.03 | S. cerevisiae deletion strains, locus YDL101C, strain DUN1, hits give low values 1.02 | S. cerevisiae deletion strains, locus YDL134C, strain PPH21, hits give low values 1.04 | S. cerevisiae deletion strains, locus YDL185W, strain tfp1, hits give low values 1.02 | S. cerevisiae deletion strains, locus YDL192W, strain arf1, hits give low values 1.01 | S. cerevisiae deletion strains, locus YDR001C, strain nth1, hits give low values 1 | S. cerevisiae deletion strains, locus YDR069C, strain doa4, hits give low values 0.988 | S. cerevisiae deletion strains, locus YDR101C, strain arx1, hits give low values 0.972 | S. cerevisiae deletion strains, locus YDR137W, strain rgp1, hits give low values 1.01 | S. cerevisiae deletion strains, locus YDR159W, strain sac3, hits give low values 0.97 | S. cerevisiae deletion strains, locus YDR162C, strain NBP2, hits give low values 1 | S. cerevisiae deletion strains, locus YDR195W, strain ref2 0.986 | S. cerevisiae deletion strains, locus YDR297W, strain sur2, hits give low values 1 | S. cerevisiae deletion strains, locus YDR318W, strain mcm21, hits give low values 1 | S. cerevisiae deletion strains, locus YDR334W, strain swr1, hits give low values 1 | S. cerevisiae deletion strains, locus YDR335W, strain msn5, hits give low values 1.02 | S. cerevisiae deletion strains, locus YDR388W, hits give low values 1 | S. cerevisiae deletion strains, locus YDR392W, strain spt3, hits give low values 0.876 | S. cerevisiae deletion strains, locus YDR502C, strain sam2, hits give low values 1.03 | S. cerevisiae deletion strains, locus YEL003W, strain gim4, hits give low values 1.01 | S. cerevisiae deletion strains, locus YEL037C, strain rad23, hits give low values 1.01 | S. cerevisiae deletion strains, locus YEL061C, strain CIN8 (second series), hits give low values 1.01 | S. cerevisiae deletion strains, locus YER015W, strain faa2, hits give low values 1.02 | S. cerevisiae deletion strains, locus YER016W, strain bim1, hits give low values 1 | S. cerevisiae deletion strains, locus YER110C, hits give low values 1.01 | S. cerevisiae deletion strains, locus YER111C, strain swi4, hits give low values 1.01 | S. cerevisiae deletion strains, locus YER155C, strain BEM2 (second series), hits give low values 0.983 | S. cerevisiae deletion strains, locus YER155C, strain BEM2, hits give low values 1.01 | S. cerevisiae deletion strains, locus YER167W, strain BCK2, hits give low values 1 | S. cerevisiae deletion strains, locus YFR010W, strain ubp6, hits give low values 1.01 | S. cerevisiae deletion strains, locus YGL078C, strain dbp3, hits give low values 1.03 | S. cerevisiae deletion strains, locus YGL086W, strain mad1, hits give low values 1.01 | S. cerevisiae deletion strains, locus YGL167C, strain pmr1, hits give low values 1.01 | S. cerevisiae deletion strains, locus YGL173C, strain kem1, hits give low values 1 | S. cerevisiae deletion strains, locus YGL227W, strain vid30, hits give low values 1.01 | S. cerevisiae deletion strains, locus YGL240W, strain doc1, hits give low values 0.987 | S. cerevisiae deletion strains, locus YGL248W, strain PDE1, hits give low values 1.04 | S. cerevisiae deletion strains, locus YGL253W, strain hxk2, hits give low values 1.03 | S. cerevisiae deletion strains, locus YGR078C, strain PAC10, hits give low values 1.04 | S. cerevisiae deletion strains, locus YGR135W, strain pre9, hits give low values 1.05 | S. cerevisiae deletion strains, locus YGR252W, strain gcn5, hits give low values 1.09 | S. cerevisiae deletion strains, locus YHR013C, strain ard1, hits give low values 1.01 | S. cerevisiae deletion strains, locus YHR027C, strain rpn1, hits give low values 1 | S. cerevisiae deletion strains, locus YHR030C, strain SLT2, hits give low values 0.975 | S. cerevisiae deletion strains, locus YHR079C, strain IRE1 (second series), hits give low values 1.01 | S. cerevisiae deletion strains, locus YHR079C, strain IRE1, hits give low values 0.974 | S. cerevisiae deletion strains, locus YHR094C, strain hxt1, hits give low values 0.995 | S. cerevisiae deletion strains, locus YHR129C, strain ARP1, hits give low values 1.02 | S. cerevisiae deletion strains, locus YHR142W, strain chs7, hits give low values 1.04 | S. cerevisiae deletion strains, locus YHR200W, strain rpn10, hits give low values 1.03 | S. cerevisiae deletion strains, locus YIL066C, strain RNR3, hits give low values 1.01 | S. cerevisiae deletion strains, locus YIL073C, strain SPO22, hits give low values 1.02 | S. cerevisiae deletion strains, locus YIL125W, strain kgd1, hits give low values 0.98 | S. cerevisiae deletion strains, locus YIR030C, strain dcg1, hits give low values 1.01 | S. cerevisiae deletion strains, locus YJL092W, strain hpr5, hits give low values 1.02 | S. cerevisiae deletion strains, locus YJL095W, strain BCK1 (second series), hits give low values 1 | S. cerevisiae deletion strains, locus YJL095W, strain BCK1, hits give low values 1.06 and 0.979 | S. cerevisiae deletion strains, locus YJL115W, strain asf1, hits give low values 0.999 | S. cerevisiae deletion strains, locus YJL129C, strain trk1, hits give low values 0.989 | S. cerevisiae deletion strains, locus YJL134W, strain LCB3, hits give low values 0.997 | S. cerevisiae deletion strains, locus YJL154C, strain vps35, hits give low values 1.02 | S. cerevisiae deletion strains, locus YJL164C, strain tpk1, hits give low values 1 | S. cerevisiae deletion strains, locus YJL166W, strain qcr8, hits give low values 1 | S. cerevisiae deletion strains, locus YJL168C, strain set2, hits give low values 1.02 | S. cerevisiae deletion strains, locus YJL187C, strain SWE1 (second series), hits give low values 1.04 | S. cerevisiae deletion strains, locus YJR066W, strain TOR1, hits give low values 0.929 | S. cerevisiae deletion strains, locus YJR075W, strain HOC1, hits give low values 1.02 | S. cerevisiae deletion strains, locus YKL009W, strain mrt4, hits give low values 1 | S. cerevisiae deletion strains, locus YKL068W, hits give low values 1 | S. cerevisiae deletion strains, locus YKL085W, strain MDH1 (second series), hits give low values 1 | S. cerevisiae deletion strains, locus YKL085W, strain MDH1, hits give low values 1 | S. cerevisiae deletion strains, locus YKL160W, strain elf1, hits give low values 1 | S. cerevisiae deletion strains, locus YKR001C, strain vps1, hits give low values 1 | S. cerevisiae deletion strains, locus YKR026C, strain gcn3, hits give low values 1.01 | S. cerevisiae deletion strains, locus YKR091W, strain srl3, hits give low values 1 | S. cerevisiae deletion strains, locus YLL001W, strain dnm1, hits give low values 1.01 | S. cerevisiae deletion strains, locus YLL026W, hits give low values 1 | S. cerevisiae deletion strains, locus YLL041C, strain sdh2, hits give low values 1.01 | S. cerevisiae deletion strains, locus YLR027C, strain aat2, hits give low values 1.02 | S. cerevisiae deletion strains, locus YLR039C, strain RIC1, hits give low values 1.04 | S. cerevisiae deletion strains, locus YLR058C, strain SHM2, hits give low values 1 | S. cerevisiae deletion strains, locus YLR102C, strain apc9, hits give low values 1.01 | S. cerevisiae deletion strains, locus YLR113W, strain HOG1, hits give low values 0.946 | S. cerevisiae deletion strains, locus YLR221C, strain rsa3, hits give low values 0.99 | S. cerevisiae deletion strains, locus YLR258W, strain gsy2, hits give low values 1.03 | S. cerevisiae deletion strains, locus YLR262C, strain YPT6 (second series), hits give low values 0.993 | S. cerevisiae deletion strains, locus YLR268W, strain sec22, hits give low values 0.975 | S. cerevisiae deletion strains, locus YLR320W, strain mms22, hits give low values 0.999 | S. cerevisiae deletion strains, locus YLR330W, strain CHS5, hits give low values 1.01 | S. cerevisiae deletion strains, locus YLR342W, strain FKS1, hits give low values 1 | S. cerevisiae deletion strains, locus YLR357W, strain rsc2, hits give low values 1.03 | S. cerevisiae deletion strains, locus YLR370C, strain arc18, hits give low values 1.01 | S. cerevisiae deletion strains, locus YLR371W, strain rom2, hits give low values 0.997 | S. cerevisiae deletion strains, locus YLR384C, strain iki3, hits give low values 1.01 | S. cerevisiae deletion strains, locus YLR418C, strain cdc73, hits give low values 1.09 | S. cerevisiae deletion strains, locus YML016C, strain PPZ1, hits give low values 1.01 | S. cerevisiae deletion strains, locus YML032C, strain rad52, hits give low values 0.999 | S. cerevisiae deletion strains, locus YML120C, strain ndi1, hits give low values 1 | S. cerevisiae deletion strains, locus YML124C, strain tub3, hits give low values 1 | S. cerevisiae deletion strains, locus YMR058W, strain fet3, hits give low values 1.02 | S. cerevisiae deletion strains, locus YMR078C, strain ctf18, hits give low values 1 | S. cerevisiae deletion strains, locus YMR125W, strain sto1, hits give low values 1 | S. cerevisiae deletion strains, locus YMR129W, hits give low values 1.01 | S. cerevisiae deletion strains, locus YMR205C, strain PFK2, hits give low values 0.98 | S. cerevisiae deletion strains, locus YMR223W, strain ubp8, hits give low values 1.01 | S. cerevisiae deletion strains, locus YMR231W, strain pep5, hits give low values 0.991 | S. cerevisiae deletion strains, locus YMR263W, strain SAP30, hits give low values 1.01 | S. cerevisiae deletion strains, locus YMR307W, strain GAS1, hits give low values 1.06 | S. cerevisiae deletion strains, locus YNL067W, strain RPL9B, hits give low values 1.02 | S. cerevisiae deletion strains, locus YNL071W, strain lat1, hits give low values 1.01 | S. cerevisiae deletion strains, locus YNL153C, strain GIM3, hits give low values 1.03 | S. cerevisiae deletion strains, locus YNL183C, strain NPR1, hits give low values 0.937 | S. cerevisiae deletion strains, locus YNL209W, strain ssb2, hits give low values 1 | S. cerevisiae deletion strains, locus YNL233W, strain BNI4, hits give low values 1.04 | S. cerevisiae deletion strains, locus YNL248C, strain rpa49, hits give low values 0.928 | S. cerevisiae deletion strains, locus YNL250W, strain rad50, hits give low values 1.03 | S. cerevisiae deletion strains, locus YNL271C, strain bni1, hits give low values 1.01 | S. cerevisiae deletion strains, locus YNL298W, strain CLA4, hits give low values 0.993 | S. cerevisiae deletion strains, locus YNL307C, strain MCK1, hits give low values 1.01 | S. cerevisiae deletion strains, locus YNL322C, strain KRE1 (second series), hits give low values 0.989 | S. cerevisiae deletion strains, locus YNR049C, strain mso1, hits give low values 1.01 | S. cerevisiae deletion strains, locus YNR052C, strain pop2, hits give low values 1.01 | S. cerevisiae deletion strains, locus YOL012C, strain htz1 0.988 | S. cerevisiae deletion strains, locus YOL147C, strain pex11, hits give low values 1 | S. cerevisiae deletion strains, locus YOR001W, strain rrp6, hits give low values 0.976 | S. cerevisiae deletion strains, locus YOR061W, strain CKA2, hits give low values 0.991 | S. cerevisiae deletion strains, locus YOR069W, strain VPS5, hits give low values 1.01 | S. cerevisiae deletion strains, locus YOR070C, strain gyp1, hits give low values 1.02 | S. cerevisiae deletion strains, locus YOR080W, strain dia2, hits give low values 0.993 | S. cerevisiae deletion strains, locus YOR083W, strain WHI5, hits give low values 0.997 | S. cerevisiae deletion strains, locus YOR106W, strain vam3, hits give low values 1.02 | S. cerevisiae deletion strains, locus YOR136W, strain idh2, hits give low values 1.01 | S. cerevisiae deletion strains, locus YOR144C, strain elg1, hits give low values 0.996 | S. cerevisiae deletion strains, locus YOR184W, strain ser1, hits give low values 0.98 | S. cerevisiae deletion strains, locus YOR231W, strain MKK1, hits give low values 0.964 | S. cerevisiae deletion strains, locus YOR265W, strain rbl2, hits give low values 0.995 | S. cerevisiae deletion strains, locus YOR270C, strain vph1, hits give low values 1.01 | S. cerevisiae deletion strains, locus YOR290C, strain snf2, hits give low values 0.952 | S. cerevisiae deletion strains, locus YOR316C, strain cot1, hits give low values 1.02 | S. cerevisiae deletion strains, locus YPL051W, strain arl3, hits give low values 1 | S. cerevisiae deletion strains, locus YPL078C, strain atp4, hits give low values 1 | S. cerevisiae deletion strains, locus YPL106C, strain sse1, hits give low values 1 | S. cerevisiae deletion strains, locus YPL240C, strain hsp82, hits give low values 1 | S. cerevisiae deletion strains, locus YPL256C, strain CLN2, hits give low values 0.962 | S. cerevisiae deletion strains, locus YPR119W, strain clb2, hits give low values 1 | S. cerevisiae deletion strains, locus YPR141C, strain kar3, hits give low values 1 | S. cerevisiae deletion strains, locus YPR163C, strain tif3, hits give low values 1 | S. cerevisiae deletion strains, locus YPR167C, strain met16, hits give low values 1 | S. cerevisiae deletion strains, strain wtn01, hits give low values 0.997 | S. cerevisiae strains, strain wild type, hits give low values 0.999

From PubChem BioAssay AID1159580 (chemical genetic matrix, 2015)
